Compound activity deposited in PubChem by several laboratories.
Compounds with a hit are over-represented: about 2.6% of the library has one in this group of screens.
IDE cell activ: boosts human insulin-degrading enzyme activity in HEK cells. P14735. FAbeta-B cleavage, fluorescence polarization; 0% vehicle, 100% cell-free pure enzyme wells. activation, % at 5.96 µM. hit rate 0.073% among 340,000;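 active means activation above the mean of all tested compounds plus 3 SD, set per screening campaign, cut at about 17% in these data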
Target sequence (P14735 whole entry, looked up): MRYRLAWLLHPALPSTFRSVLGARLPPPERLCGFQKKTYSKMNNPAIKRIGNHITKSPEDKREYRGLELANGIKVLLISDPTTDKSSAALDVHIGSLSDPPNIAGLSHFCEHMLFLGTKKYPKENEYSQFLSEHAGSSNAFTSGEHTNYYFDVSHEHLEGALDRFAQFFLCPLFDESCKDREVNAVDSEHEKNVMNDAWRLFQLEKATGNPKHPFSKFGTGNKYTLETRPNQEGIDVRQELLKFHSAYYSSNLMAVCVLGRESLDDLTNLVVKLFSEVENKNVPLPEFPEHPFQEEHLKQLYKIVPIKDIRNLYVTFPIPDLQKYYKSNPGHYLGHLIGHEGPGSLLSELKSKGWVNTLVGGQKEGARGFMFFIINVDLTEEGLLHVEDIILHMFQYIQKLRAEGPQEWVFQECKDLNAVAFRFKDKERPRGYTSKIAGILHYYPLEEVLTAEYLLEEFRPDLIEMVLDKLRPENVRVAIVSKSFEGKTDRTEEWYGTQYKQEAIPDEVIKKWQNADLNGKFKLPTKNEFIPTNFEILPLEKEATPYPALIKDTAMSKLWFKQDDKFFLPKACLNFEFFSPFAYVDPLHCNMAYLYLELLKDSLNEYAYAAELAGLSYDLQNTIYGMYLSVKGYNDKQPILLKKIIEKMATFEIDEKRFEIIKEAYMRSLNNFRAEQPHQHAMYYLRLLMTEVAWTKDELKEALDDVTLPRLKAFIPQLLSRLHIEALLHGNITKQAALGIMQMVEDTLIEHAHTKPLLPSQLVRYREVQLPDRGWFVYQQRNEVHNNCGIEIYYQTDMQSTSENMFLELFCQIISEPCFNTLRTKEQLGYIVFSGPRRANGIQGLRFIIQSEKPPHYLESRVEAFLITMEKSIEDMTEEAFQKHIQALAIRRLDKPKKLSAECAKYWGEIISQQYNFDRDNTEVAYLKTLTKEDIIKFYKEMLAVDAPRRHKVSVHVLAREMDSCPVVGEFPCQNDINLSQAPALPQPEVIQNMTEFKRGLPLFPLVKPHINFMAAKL
CRFBP-R2 block: antagonists of CRF-binding protein/CRF-R2 receptor complex. hit rate 0.59% among 350,000. inhibition, % at 11.8 µM. AID 588475. HEK293 CRF-R2/CRF-BP, CRF-induced calcium fluorescence;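 active means inhibition of the ligand-induced calcium signal above about 50% at the single tested concentration, limit read from the data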
Myeloid diff 2: myeloid differentiation induction; calls only at 10 µM; ER-HoxA9 myeloid progenitors, lysozyme-GFP differentiation, flow cytometry; hit rate 1% among 360,000;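 active means normalized GFP-positive differentiation at or above the plate's own cutoff, the solvent-only control mean plus 3 SD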;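 further: cells exposed to compound for four days before flow analysis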
CRFR2-BP ag: CRF-BP/CRF-R2 complex agonism; HEK293 CRF-R2/CRF-BP, calcium dye fluorescence (FLIPR); percent of saturating CRF peptide response; activation, % at 13.2 µM; hit rate 0.46% among 350,000;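 active means activation of at least 50%, plus an integration ratio under a set limit after plate pattern correction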;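 further: plate controls were neutral control wells without compound for no effect and CRF at EC100 for full effect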
IDE cell inh: cellular human IDE inhibition; P14735; HEK cells, FAbetaB cleavage, fluorescence polarization; inhibition, % at 5.59 µM; hit rate 0.41% among 320,000;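 active means percent inhibition above the average of all tested compounds plus 3 SD, set per screening campaign, cut at about 16% in these data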;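 further: IDE supplied by intact live HEK cells; FP after avidin binding of uncleaved biotin substrate so inhibition keeps polarization high; 0% = DMSO wells and 100% = 60 µM reference IDE inhibitor Ii1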
TPT1 inh: blocks Candida albicans tRNA 2'-phosphotransferase; recombinant caTPT1, FP RNA substrate dephosphorylation; inhibition, % at 5 µM; hit rate 0.81% among 300,000; AID 1962;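 active means inhibition above the mean of all tested compounds plus 3 SD, set per screening campaign, cut at about 24% in these data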;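 further: plate controls were DMSO alone for no effect and ferristatin control at 100 nM for full effect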
Myeloid diff: promotes myeloid progenitor differentiation | shares compounds with Myeloid diff 2 | ER-HoxA9 myeloid progenitors, GFP/Mac1 double-positive flow | calls only | hit rate 2% among 2,300 | AID 651706;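 active means share of green or green-and-red cells above 9 and 9% in run 1 or 4 and 3% in run 2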
GFP autofluor: counter-screen for myeloid differentiation promoters: compound fluorescence | fluorescence response, % (concentration not given with the values) | ER-HoxA9 myeloid progenitors, no estrogen, GFP autofluorescence flow cytometry; vehicle wells 0%, positive control 100% | shares compounds with Myeloid diff 2 | hit rate 7.4% among 2,300 | AID 651707;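 active means over 5% cells positive for green fluorescent reporter, or over 2% positive for both it and APC stain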;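 further: range taken on the double positive population between DMSO and positive control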
An asterisk follows results filed as active; i = inactive; nt = not tested or not shown; + = active, no number.

SMILES | IDE cell activ | CRFBP-R2 block | Myeloid diff 2 | CRFR2-BP ag | IDE cell inh | TPT1 inh | Myeloid diff | GFP autofluor
CCCCCC(=O)Nc1sc(C)c(C)c1C#N | -5.2 | 6.8 | i | -3.2 | 1.6 | 2.2 | i | 0.2
COc1cccc(N=C(N)N=C(N)N)c1 | 5.1 | -0.3 | + | -1.9 | -2.4 | 0.5 | i | 0.0
Cc1ccc(NC(=O)COC(=O)CCC(=O)c2cccs2)cc1 | 3.0 | -18.5 | i | -1.3 | 3.4 | 1.8 | nt | nt
CC1CCN(CC2C(=O)O[C@@H]3C[C@@]4(C)CCC[C@H](C)C4=C[C@H]23)CC(C)(C)C1 (stereo not given in full) | 0.4 | -24.7 | i | 8.5 | -3.4 | -2.7 | i | 0.0
C[C@]12CC[C@H](O)CC1=CCC1C2CC[C@@]2(C)C1CC[C@@H]2NC(=O)[C@@H](N)Cc1cnc[nH]1 (stereo not given in full) | 1.3 | 0.5 | i | -4.7 | nt | nt | nt | nt
CSc1nc(N)nc(SCC(=O)Nc2ccc(Cl)cc2)c1C#N | 10.5 | -18.9 | i | 10.6 | -0.2 | -2.0 | i | 0.0
CCOC(=O)c1ccc(NC(=O)C2CCN(C(=O)c3ccc(OC)c(OC)c3)CC2)cc1 | 0.9 | 3.7 | i | 0.1 | 5.9 | 0.2 | i | 0.0
O=C1C(=Cc2ccco2)CCCC1=Cc1ccco1 | -40.0 | 9.0 | i | 5.7 | nt | nt | i | 18.9*
Cc1ccc(S(=O)(=O)N2CCC(=O)CC2c2ccccc2)cc1 (stereo not given) | -0.1 | -0.2 | i | -1.8 | nt | nt | i | 0.0
CCN(Cc1ccccc1)C(=O)C1CCN(Cc2ccc(SC)cc2)CC1 | -0.4 | -30.9 | i | 5.0 | -1.9 | 2.6 | nt | nt
CC(C)OC(=O)CSc1nnc(CNc2ccc(Cl)cc2)n1C | 7.4 | -1.4 | i | 0.0 | 3.5 | -7.3 | nt | nt
COc1ccc(-n2c(SC(C)C(=O)Nc3ncc(Cl)cc3Cl)nc3ccccc32)cc1 (stereo not given) | 2.6 | -2.8 | + | 0.7 | 0.1 | -1.2 | i | 0.0
C[C@H](CO)N1C[C@H](C)[C@@H](CN(C)S(=O)(=O)c2ccccc2)Oc2ccc(NC(=O)CCN3CCOCC3)cc2C1=O | -0.2 | -6.9 | i | 0.8 | 4.8 | nt | nt | nt
Cc1ccc(S(=O)(=O)N/N=C\C=C\c2ccccc2)cc1 | 0.7 | 5.3 | nt | -2.3 | 4.1 | -0.1 | i | 0.0
O=C(Nc1cc(Br)ccc1O)c1cc(-c2cccs2)on1 | 4.7 | 7.4 | + | -2.3 | 2.6 | 4.6 | i | 0.6
Cc1cccc(NC(=O)CSc2nnc(CN3CCOCC3)n2C)c1C | -5.7 | 18.6 | i | 0.1 | 5.6 | 0.2 | nt | nt
O=C(CN1C(=O)c2ccccc2C1=O)N1CCN(c2ccccc2)CC1 | 5.5 | -1.5 | i | 0.1 | 9.8 | 4.5 | nt | nt
CCN(CC)CCNC(=O)c1ccc(NC(=O)/C=C/c2ccc3ccccc3n2)cc1 | -5.8 | -3.8 | + | 3.8 | nt | nt | i | 0.0
Cc1cnc(C(=O)OCC(=O)NC23CC4CC(CC(C4)C2)C3)cn1 | 3.2 | 3.5 | i | 0.4 | 3.4 | 3.8 | nt | nt
COC(=O)CN(C#N)c1nc(N(C)C)nc(N(C)C)n1 | 3.8 | -14.6 | i | 2.4 | 4.3 | 1.5 | nt | nt
CC(Oc1cccc(Cl)c1)C(=O)Nc1nc(-c2ccccn2)cs1 (stereo not given) | 0.2 | -1.2 | + | -1.9 | 5.9 | 5.4 | i | 4.5
COc1c2ccccc2c(OC)c2ccccc12 | 4.1 | -21.4 | i | -0.4 | -0.7 | -1.7 | nt | nt
CC1(C)CC(NC(=O)c2sc3cc(Cl)ccc3c2Cl)CC(C)(C)N1 | -0.6 | -15.4 | i | 0.5 | -1.1 | -5.5 | i | 0.5
C=CCc1cc(/C=C2/NC(=O)NC2=O)cc(OCC)c1O | -1.2 | -6.9 | i | -1.9 | 8.4 | 0.7 | nt | nt
C=CCN1C(=O)/C(=C2/Sc3ccc(OC)cc3N2C)SC1=Nc1cccc(O)c1 | -2.3 | -2.9 | i | 3.6 | 0.3 | 14.2 | i | 0.0
